Bioassay records: PubChem BioAssay, several laboratories
Compounds with a hit are over-represented: about 22% of the library has one in this group of screens.
CYP2C19 act: human CYP2C19 activators, primary screen, biochemical, luminescence | activation factor at 5 µM | recombinant CYP2C19, luciferin-H EGE luminescence; hits give high values; 0 = fully inhibited enzyme, 1 = untreated enzyme | Cytochrome P450 2C19 (Homo sapiens), P33261 | 96,000 tested, under 10 active;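 active = activation factor of at least 2 at 5 µM in the primary screen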;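 note: 0 = wells with 2.5 mM tranylcypromine and 1 = vehicle-only wells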
Target sequence (P33261 whole entry, looked up): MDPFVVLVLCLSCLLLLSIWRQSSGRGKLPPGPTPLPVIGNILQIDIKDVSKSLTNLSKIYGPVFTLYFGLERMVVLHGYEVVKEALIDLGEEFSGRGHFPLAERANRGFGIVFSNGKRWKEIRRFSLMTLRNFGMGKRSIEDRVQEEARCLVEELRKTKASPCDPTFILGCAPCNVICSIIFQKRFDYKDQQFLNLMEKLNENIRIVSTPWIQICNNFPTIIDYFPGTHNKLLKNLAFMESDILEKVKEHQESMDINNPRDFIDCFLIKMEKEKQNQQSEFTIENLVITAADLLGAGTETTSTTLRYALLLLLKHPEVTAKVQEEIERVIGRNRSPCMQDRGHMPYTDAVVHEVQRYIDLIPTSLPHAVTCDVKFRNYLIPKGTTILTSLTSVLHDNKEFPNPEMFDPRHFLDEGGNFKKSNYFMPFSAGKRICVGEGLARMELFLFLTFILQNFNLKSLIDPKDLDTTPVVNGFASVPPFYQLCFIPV
CYP2C9 activ: human CYP2C9 activators, primary screen, biochemical, luminescence; AID 1024, 2008; recombinant CYP2C9, luciferin-H conversion; hits give high values; factor 1 = untreated enzyme, 0 = blocked; hit rate 1.4% among 96,000; Cytochrome P450 2C9 (Homo sapiens), P11712; activation factor at 5 µM;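 active = activation factor of 2 or more for CYP2C9 at a 5 µM dose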;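 note: 0 = sulfaphenazole-blocked wells and 1 = vehicle-only wells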
CYP2C19 inhib: blockers of cytochrome P450 2C19 activity – biochemical, luminescence, ADME assay, primary screen | P33261 | CYP2C19 Supersomes, luciferin-H EGE luminescence, 30 min | inhibition, % at 5 µM | hit rate 21% among 96,000 | AID 778, 2007;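 active = CYP2C19 inhibition above a set limit at 5 µM in the primary screen, cut at about 50% in these data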;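 note: plate controls were negative control wells for no effect and 2.5 mM tranylcypromine positive control for full effect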
Measles CPE: compounds protecting cells from measles virus cytopathic effect, primary screen, measles RdRp inhibitor project, single point, MLSMR library, absorbance; Measles virus-infected cells, CPE protection; hit rate 1.5% among 140,000; AID 841, 2007; protection (pct of control), % at 4 µM; in the data active = protection mostly above about 24%, no sharp cut-off; inactive = mostly below about 26%
CYP2C9 inhib: blockers of cytochrome P450 2C9 activity – biochemical, luminescence, ADME assay, primary screen; inhibition, % at 5 µM; hit rate 20% among 96,000; CYP2C9 Supersomes, luciferin-H conversion; P11712;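 active = blocking of liver enzyme CYP2C9 beyond about 50% at 5 µM, limit read from the data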
The depositor's hits bear a star; / = no result shown.

SMILES | CYP2C19 act | CYP2C9 activ | CYP2C19 inhib | Measles CPE | CYP2C9 inhib
CCNC(=O)COc1cccc(C(=O)NCc2ccccc2)c1 | / | / | / | 3 | /
N#CCCNc1ccc(OCCC#N)cc1 | 1.1 | 0.6 | -7 | 10 | 39
CSc1nc(C)c(C(=O)Nc2ccccc2)c(C)c1C#N | 0.3 | 0.7 | 73* | 2 | 33
Cc1ccc(C2CC(c3cccs3)=NN2C(=O)c2ccc(Br)o2)cc1 (configuration not stated) | 0.7 | 0.6 | 30 | 21 | 43
COc1ccc(CC(=O)Nc2ccc(C(=O)Nc3ccccc3C(=O)O)cc2)cc1OC | / | / | / | 1 | /
CCOC(=O)COc1ccc(S(=O)(=O)Nc2ccc3c(c2)OCO3)cc1 | 0.1 | 0.3 | 86* | 7 | 67*
CC(C)(C)NC(=O)c1ccc2c(c1)C1C3CCC(C3)C1C(c1ccccc1)N2 (configuration not stated) | / | / | / | 26 | /
COc1cccc(NC(=O)C(C#N)Cc2ccncc2)c1 (configuration not stated) | 0 | 0.2 | 100* | / | 77*
COc1cc(OC)c(OC)cc1NC(=O)CC1COc2ccccc2O1 (configuration not stated) | / | / | / | 8 | /
O=C(COc1ccccc1Br)NCc1ccccn1 | 0.3 | 0.6 | 65* | 63* | 37
COc1cccc2c(=O)n(CC(=O)Nc3ccc(F)cc3)ccc12 | 1 | 1 | 5 | 9 | -4
Cc1csc(NC(=O)C2COc3ccccc3O2)n1 (configuration not stated) | 0.2 | 0.5 | 83* | 3 | 48
CCCCC1CC(C)(C(=O)CSc2nc3ccccc3s2)OC1=O (configuration not stated) | 1 | 0.2 | 4 | 1 | 78*
CCn1nnnc1SCC(=O)c1cccc(OC)c1 | 0.2 | 0.6 | 76* | 14 | 42
COc1ccc(Nc2oc(COc3ccccc3F)nc2C#N)cc1 | 0.5 | 0.4 | 54* | 20 | 60*
Clc1ccc(-c2nnnn2-c2ccc(Cl)c(Cl)c2)cc1Cl | 0 | 0.5 | 96* | 38 | 53*
CCCN1C(=O)SC(CC(=O)Nc2ccccc2C)C1=O (configuration not stated) | / | / | / | 4 | /
CCN(CC)C(=O)Oc1cc(=O)n(C)c2ccccc12 | / | / | / | 16 | /
COc1ccccc1/C=N/NC(=O)c1ccc(Cn2nc([N+](=O)[O-])cc2C)cc1 | / | / | / | 12 | /
CCC(=O)Nc1ccccc1-c1nnn(CC(=O)N2c3ccccc3CC2C)n1 (configuration not stated) | 0.6 | 0.2 | 45 | 6 | 78*
CCCCOc1ccc(/C=C/C(=O)NCCc2nc3ccccc3[nH]2)cc1 | 0.7 | 0.7 | 32 | 15 | 34
O=C(NNC(=S)Nc1ccc(Cl)cc1Cl)C1CC1 | / | / | / | 12 | /
Cn1c(CN2CCCC2)nc2cc(NS(=O)(=O)c3ccccc3)ccc21 | 0.8 | 1.1 | 25 | 0 | -5
CC1CCN(C(=O)COC(=O)c2ccc(Br)o2)CC1 | 0.4 | 1 | 60* | 26 | 3
Cc1n[nH]c(C)c1S(=O)(=O)N1CCN(C2CCCCC2)CC1 | 1 | 0.7 | 1 | 23 | 28
CCn1cc(C(=O)NCc2ccco2)c(=O)c2cc(S(=O)(=O)N3CCc4ccccc4C3)ccc21 | 0.6 | 0.2 | 36 | 8 | 78*
S=c1[nH]nc(Cc2ccccc2)n1Cc1ccco1 | 0.3 | 0.6 | 71* | 8 | 39
O=C(CCC(=O)c1cccs1)NCc1ccc(Cl)cc1 | 0.6 | 1.5 | 44 | 11 | -45
CCOc1ccc(OCCN2C(=O)NC(Cc3c[nH]c4ccccc34)C2=O)cc1 (configuration not stated) | 0.3 | 0.2 | 68* | 54 | 80*
O=C(CCn1nnc(-c2cccs2)n1)NC1CCCCC1 | 0.2 | 1.3 | 76* | 12 | -32
